# Assay results taken from the supplement of paper PMC6411743.
# ± gives the standard deviation of the averaged measurements. The full data set covers some 5,400 targets. This sample favours those with the largest changes.
# Compound: Nc1nc2c(ncn2[C@@H]2O[C@H](COP(=O)(O)OP(=O)(O)OP(=O)(O)O)[C@@H](O)[C@H]2O)c(=O)[nH]1 [guanosine triphosphate]
# Experiment: NP40-soluble protein abundance relative to vehicle (solubility fold change) (ratio); higher = more soluble protein in presence of GTP
# Method in brief: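 Crude Jurkat lysate, prepared by Dounce homogenisation, was exposed to eight concentrations from 0.1 to 10 mM for 10 min at room temperature and then 3 min at 37 °C. Solubilisation used 0.8% NP40 with benzonase for 60 min at 4 °C, followed by ultracentrifugation and TMT labelling of the supernatant for LC-MS/MS. After vsn normalisation of intensities, each value is the fold change against the detergent-processed vehicle within each replicate, across three independent experiments.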
# Sequence of UniProt Q9Y4I1 (Q9Y4I1 whole entry, one chain of several): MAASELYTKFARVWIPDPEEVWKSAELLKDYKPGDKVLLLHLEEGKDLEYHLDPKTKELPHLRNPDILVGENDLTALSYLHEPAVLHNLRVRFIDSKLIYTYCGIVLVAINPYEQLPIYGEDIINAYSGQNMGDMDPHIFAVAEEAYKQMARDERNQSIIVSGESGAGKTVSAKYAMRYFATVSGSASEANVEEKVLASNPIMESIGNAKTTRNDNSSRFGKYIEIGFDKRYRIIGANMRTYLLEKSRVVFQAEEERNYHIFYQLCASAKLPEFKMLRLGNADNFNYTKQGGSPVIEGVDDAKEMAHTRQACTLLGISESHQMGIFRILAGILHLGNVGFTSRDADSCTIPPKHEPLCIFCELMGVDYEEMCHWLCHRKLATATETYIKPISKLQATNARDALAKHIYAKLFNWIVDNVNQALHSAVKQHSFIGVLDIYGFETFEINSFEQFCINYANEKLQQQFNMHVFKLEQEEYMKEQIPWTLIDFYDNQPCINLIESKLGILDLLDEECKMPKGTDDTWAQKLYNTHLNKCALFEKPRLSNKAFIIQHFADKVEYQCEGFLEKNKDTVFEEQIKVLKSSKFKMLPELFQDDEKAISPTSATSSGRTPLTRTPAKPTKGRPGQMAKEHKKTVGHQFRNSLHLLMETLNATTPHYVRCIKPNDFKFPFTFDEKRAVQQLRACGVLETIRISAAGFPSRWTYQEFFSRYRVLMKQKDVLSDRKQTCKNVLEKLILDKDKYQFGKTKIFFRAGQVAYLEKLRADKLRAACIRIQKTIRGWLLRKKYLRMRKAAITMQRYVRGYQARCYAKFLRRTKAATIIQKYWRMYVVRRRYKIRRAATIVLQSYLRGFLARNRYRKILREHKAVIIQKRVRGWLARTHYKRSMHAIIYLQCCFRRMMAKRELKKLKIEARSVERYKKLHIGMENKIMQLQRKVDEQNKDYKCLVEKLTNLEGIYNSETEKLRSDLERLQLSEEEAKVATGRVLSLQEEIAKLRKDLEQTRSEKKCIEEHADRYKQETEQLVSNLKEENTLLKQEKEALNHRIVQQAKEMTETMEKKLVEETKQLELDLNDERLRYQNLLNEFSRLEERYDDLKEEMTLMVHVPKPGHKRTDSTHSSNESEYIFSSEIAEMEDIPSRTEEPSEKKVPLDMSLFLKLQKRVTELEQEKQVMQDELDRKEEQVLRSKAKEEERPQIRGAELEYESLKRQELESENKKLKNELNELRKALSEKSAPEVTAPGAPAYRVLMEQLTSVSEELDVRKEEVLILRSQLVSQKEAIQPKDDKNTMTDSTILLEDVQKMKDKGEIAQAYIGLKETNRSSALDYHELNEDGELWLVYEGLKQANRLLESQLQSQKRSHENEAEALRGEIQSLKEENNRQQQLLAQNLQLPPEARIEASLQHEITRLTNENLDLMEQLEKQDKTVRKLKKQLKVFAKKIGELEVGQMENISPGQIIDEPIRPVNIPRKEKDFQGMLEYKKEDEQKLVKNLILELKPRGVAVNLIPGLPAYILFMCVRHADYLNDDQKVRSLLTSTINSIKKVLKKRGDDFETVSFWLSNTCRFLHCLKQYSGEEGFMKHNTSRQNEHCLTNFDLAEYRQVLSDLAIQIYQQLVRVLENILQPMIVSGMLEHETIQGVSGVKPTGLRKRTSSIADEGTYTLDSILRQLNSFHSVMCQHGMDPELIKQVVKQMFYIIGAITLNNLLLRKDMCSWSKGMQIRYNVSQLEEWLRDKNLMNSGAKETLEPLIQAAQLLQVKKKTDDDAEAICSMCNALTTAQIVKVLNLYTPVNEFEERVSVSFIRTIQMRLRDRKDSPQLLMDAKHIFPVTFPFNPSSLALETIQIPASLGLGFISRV
# Sequence of UniProt Q03013 (Q03013 whole entry, one chain of several): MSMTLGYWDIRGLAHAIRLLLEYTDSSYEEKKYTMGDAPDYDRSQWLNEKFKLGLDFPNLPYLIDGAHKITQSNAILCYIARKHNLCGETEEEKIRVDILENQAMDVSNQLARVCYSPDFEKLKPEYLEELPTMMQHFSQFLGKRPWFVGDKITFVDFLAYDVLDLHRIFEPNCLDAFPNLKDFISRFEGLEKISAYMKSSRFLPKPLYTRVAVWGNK
# Sequence of UniProt Q8NI36 (Q8NI36 whole entry, one chain of several): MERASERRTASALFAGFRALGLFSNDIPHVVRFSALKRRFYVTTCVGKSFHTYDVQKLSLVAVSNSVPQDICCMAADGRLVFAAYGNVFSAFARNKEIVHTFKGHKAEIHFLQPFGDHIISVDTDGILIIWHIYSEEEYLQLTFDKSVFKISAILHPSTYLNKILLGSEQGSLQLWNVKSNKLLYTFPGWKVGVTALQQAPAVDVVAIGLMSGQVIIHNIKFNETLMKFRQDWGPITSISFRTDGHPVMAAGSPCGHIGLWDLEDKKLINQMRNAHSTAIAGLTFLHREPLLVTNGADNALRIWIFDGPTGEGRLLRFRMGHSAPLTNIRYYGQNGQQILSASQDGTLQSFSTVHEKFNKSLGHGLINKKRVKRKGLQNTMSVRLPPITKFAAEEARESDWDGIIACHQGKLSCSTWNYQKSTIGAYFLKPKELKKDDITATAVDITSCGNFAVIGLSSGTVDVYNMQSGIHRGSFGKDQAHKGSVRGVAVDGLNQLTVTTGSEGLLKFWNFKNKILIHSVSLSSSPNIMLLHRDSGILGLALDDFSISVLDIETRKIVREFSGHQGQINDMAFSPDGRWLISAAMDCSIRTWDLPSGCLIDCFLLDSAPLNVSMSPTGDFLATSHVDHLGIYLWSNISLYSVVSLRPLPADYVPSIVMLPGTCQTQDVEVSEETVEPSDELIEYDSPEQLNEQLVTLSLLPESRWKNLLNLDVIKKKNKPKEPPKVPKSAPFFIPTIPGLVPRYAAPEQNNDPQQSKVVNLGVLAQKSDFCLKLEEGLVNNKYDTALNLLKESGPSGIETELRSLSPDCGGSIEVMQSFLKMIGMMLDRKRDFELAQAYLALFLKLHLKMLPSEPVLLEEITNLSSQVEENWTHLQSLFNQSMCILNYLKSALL
# Sequence of UniProt P09234 (P09234 whole entry, one chain of several): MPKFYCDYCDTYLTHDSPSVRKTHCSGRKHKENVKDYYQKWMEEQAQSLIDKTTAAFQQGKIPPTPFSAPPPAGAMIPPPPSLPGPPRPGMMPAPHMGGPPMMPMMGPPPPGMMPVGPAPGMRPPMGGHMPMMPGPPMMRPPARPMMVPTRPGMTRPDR
# Sequence of UniProt P15336 (P15336 whole entry, one chain of several): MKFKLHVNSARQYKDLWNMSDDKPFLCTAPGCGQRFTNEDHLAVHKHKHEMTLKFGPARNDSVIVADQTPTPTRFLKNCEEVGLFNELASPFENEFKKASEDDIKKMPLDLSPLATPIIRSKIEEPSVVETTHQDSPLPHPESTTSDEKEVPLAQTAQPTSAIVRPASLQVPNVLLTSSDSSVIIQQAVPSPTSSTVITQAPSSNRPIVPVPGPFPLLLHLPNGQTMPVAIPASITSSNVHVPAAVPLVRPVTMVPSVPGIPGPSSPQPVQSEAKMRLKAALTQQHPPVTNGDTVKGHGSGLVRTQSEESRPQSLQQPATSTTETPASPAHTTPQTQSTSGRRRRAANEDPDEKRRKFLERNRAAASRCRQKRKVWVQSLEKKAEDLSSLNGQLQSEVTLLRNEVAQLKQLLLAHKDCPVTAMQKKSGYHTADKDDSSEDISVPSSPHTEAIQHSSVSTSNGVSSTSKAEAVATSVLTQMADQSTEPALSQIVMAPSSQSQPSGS
# Sequence of UniProt P07766 (P07766 whole entry, one chain of several): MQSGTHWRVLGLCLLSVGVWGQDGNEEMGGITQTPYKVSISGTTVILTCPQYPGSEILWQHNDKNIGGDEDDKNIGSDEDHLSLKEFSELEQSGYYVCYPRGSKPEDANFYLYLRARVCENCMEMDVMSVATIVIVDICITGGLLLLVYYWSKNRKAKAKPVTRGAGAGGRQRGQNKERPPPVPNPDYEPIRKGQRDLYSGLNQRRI
Target,NP40-soluble protein abundance (concentration: 0.1mM),NP40-soluble protein abundance (concentration: 0.5mM),NP40-soluble protein abundance (concentration: 1mM),NP40-soluble protein abundance (concentration: 2mM),NP40-soluble protein abundance (concentration: 4mM),NP40-soluble protein abundance (concentration: 6mM),NP40-soluble protein abundance (concentration: 8mM),NP40-soluble protein abundance (concentration: 10mM)
A0A0A0MR85|Q03013 (UniProt Q03013),1.08 ± 0.068,1.07 ± 0.067,1.04 ± 0.078,1.03 ± 0.14,0.929 ± 0.058,0.985 ± 0.071,1 ± 0.11,0.989 ± 0.14
G3V394|Q9Y4I1-3 (UniProt Q9Y4I1),1.28 ± 0.16,2.15 ± 0.36,2.39 ± 0.25,2.51 ± 0.3,2.65 ± 0.31,2.59 ± 0.39,2.5 ± 0.4,2.51 ± 0.36
A0A0A0MTB8|Q8NI36 (UniProt Q8NI36),1.1 ± 0.013,1.18 ± 0.047,1.2 ± 0.064,1.55 ± 0.056,2 ± 0.13,2.39 ± 0.2,2.33 ± 0.13,2.39 ± 0.3
A0A0A0MRR7|P09234 (UniProt P09234),1.06 ± 0.017,1.19 ± 0.068,1.25 ± 0.068,1.36 ± 0.052,1.33 ± 0.11,1.56 ± 0.097,1.71 ± 0.2,1.82 ± 0.24
A0A087WWH3|Q9NZM4|Q9NZM4-2 (UniProt Q9NZM4),1.06 ± 0.018,0.989 ± 0.1,1.16 ± 0.19,1.22 ± 0.1,1.22 ± 0.15,1.13 ± 0.33,1.2 ± 0.44,1.33 ± 0.38
E9PSH8|P07766 (UniProt P07766),0.955 ± 0.049,0.991 ± 0.076,0.986 ± 0.071,0.958 ± 0.085,0.962 ± 0.082,0.96 ± 0.082,0.978 ± 0.068,0.983 ± 0.11
B8ZZU6|E9PBF9|P15336-5|P15336 (UniProt P15336),0.868 ± 0.086,0.907 ± 0.044,0.969 ± 0.14,0.943 ± 0.078,0.899 ± 0.011,0.899 ± 0.045,0.906 ± 0.1,0.955 ± 0.078
